KB-V1 MDR tox: KB-V1 MDR subline cytotoxicity | Potency, µM (titrated, usually from 46.1 µM), actives largely listed as cytotoxic | 400,000 tested, 3.4% active | KB-V1 MDR cells viability, CellTiter-Glo, 72 h; note: % is set by controls: 0 for no effect and ±100 for the full control effect; nearly all actives have a fitted effect of over 60% in size
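Luminescent ATP read-out (CellTiter-Glo, 10 min) measures survival of drug-selected KB-V1 MDR cells after 72 h, 37 degrees C compound exposure. Medium: phenol-red-free DMEM, 10% FBS. Values from fitted concentration-response curves.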
MCF10A rereplic: inducers of DNA re-replication in MCF 10A breast cells | MCF 10A DNA re-replication, Hoechst nuclear intensity, 48 h | Potency, µM (highest dose often 46.1 µM), for the others: top-dose activity, positive = re-replication, actives largely listed as activators | 350,000 tested, 2.9% active; note: % of control where 0% means no effect; nearly all actives have a fitted effect of over 50% in size
KB-3-1 tox: KB-3-1 parental cell cytotoxicity; KB-3-1 viability, CellTiter-Glo ATP luminescence, 72 h; Potency, µM (titrated, usually from 46.1 µM), usual class: cytotoxic; 400,000 tested, 1.4% active; note: % is set by controls: 0 for no effect and ±100 for the full control effect; nearly all actives have a fitted effect of over 60% in size
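KB-3-1 cells, DMEM (no phenol red) + 10% FBS; compound by pin transfer, 72 h, 37 °C. Readout: CellTiter-Glo luminescence after 10 min. Data normalized, curve-fitted.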
SW480 rereplic: induces DNA re-replication in SW480 colon adenocarcinoma cells; Potency, µM (top dose mostly 46.1 µM), without a hit: at the top dose re-replication activation, hits mostly activators; 340,000 tested, 1.8% active; SW480 DNA re-replication, Hoechst DNA content imaging, 48 h; note: % of control where 0% means no effect; nearly all actives have a fitted effect of over 55% in size
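Hoechst fluorescence of nuclei (405 nm excitation, 500-530 nm emission) measured by plate-scanning imager after 48 hr compound exposure at 37 C; re-replication scored as increased number of nuclei with elevated intensity.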
ELG1 DNA repair: inhibitors of ELG1-dependent DNA repair in HEK293T cells. HEK293T ELG1-luciferase reporter, luminescence, 16 h; DNA damage induced by 5-fluorouridine. Potency, µM (doses to about 46.1 µM), for inactives: top-dose activity change, negative = inhibition, hits mostly inhibitors. 330,000 tested, 2.3% active. AID 504467; note: % is set by controls: 0 for no effect and ±100 for the full control effect; nearly all actives have a fitted effect of over 55% in size
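In this reporter screen, reduction of luminescence relative to DMSO vehicle indicated activity. Compounds and 5-fluorouridine were added together to 2,000 cells per well, incubated for 16 hr at 37 °C, then developed with ONE-Glo.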
The depositor's hits bear a star; i = inactive; ? = inconclusive; / = no result shown; [ ] = remark or other dose. Only some compounds are listed: those with a hit (about 8.1% of all), similar ones and a draw of the others. Calls come from the whole dose curve; as a rule, active = well fitted curve in the direction sought with a large enough effect; inconclusive = small, poorly fitted or top-dose-only effect, or another doubt; inactive = no such curve, though single readings can be large; an effect the other way counts as inactive or inconclusive. Potency is the fitted concentration of half-maximal effect.

SMILES | KB-V1 MDR tox | MCF10A rereplic | KB-3-1 tox | SW480 rereplic | ELG1 DNA repair
COc1ccc(/C=N/NC(=O)c2cc(-c3ccccc3)nc3ccccc23)c(OC)c1 | i | ? | i | -5.2% | 11.6µM*
COc1ccc2c(c1)c1ncn(CCN3CCCC3)c(=O)c1n2C | 8.2µM* | 18.2% | i | -3.6% | -3.7%
O=C(NCc1ccccc1)C1(C(F)(F)F)C/C(=C\CCO)CCCO1 (stereo not drawn) | ? | -23.3% | i | 0.4% | /
Cc1nn(-c2ccccc2)c(C)c1NC(=O)COc1ccc2ccccc2c1 | 14.6µM* | ? | ? | 0.6% | ?
CCOC(=O)N1CCN(Cc2nc(N)nc(Nc3ccc(Oc4ccccc4)cc3)n2)CC1 | 13µM* | ? | i | 0.5% | 11.6µM*
CCOC(=O)Cc1csc(/N=C/c2c(O)n(-c3ccccc3C(F)(F)F)c(=O)c3ccccc23)n1 | i | -1.5% | ? | -5.3% | 13µM*
CCCCn1c(SCC(=O)NCc2ccc3c(c2)OCO3)nnc1C(CC)N(C)C (stereo not drawn) | i | -2.1% | i | 1.5% | -4.1%
COc1ccc(/C=C/C(=O)c2ccc(NC(=O)c3cccs3)cc2)cc1OC | 20.6µM* | 9.2µM* | i | ? | ?
Cc1ccc(N2CCN(C(=O)c3cccc([N+](=O)[O-])c3)CC2)cc1Cl | i | -6.4% | i | -15.0% | ?
Cc1ccc(S(=O)(=O)N2CCN(CC(=O)Nc3ccc([N+](=O)[O-])cc3)CC2)cc1C | 18.4µM* | -13.3% | i | -81.0% | ?
O=C(Nc1ccc(F)cc1)c1ccc(NC(=O)C2CCCO2)cc1 (stereo not drawn) | ? | -3.0% | i | -7.0% | ?
CCC1=Nc2cc(C(=O)NCc3ccco3)ccc2Sc2ccc(C)cc21 | 0.164µM* | 1.46µM* | ? | 1.03µM* | 15.7%
Cc1ccc(S(=O)(=O)NCC(=O)NCC(=O)N(C)Cc2ccc3ccccc3c2)cc1C | 13µM* | ? | ? | 8.8% | ?
CN1C(=O)c2cccc3c(N(C)C)ccc(c23)C1=O | 11.6µM* | 7.2% | i | -8.7% | ?
CCC(C)NC(=O)c1ccccc1NC(=O)c1ccc(CSc2ccc(C)cc2)cc1 (stereo not drawn) | i | 17.1% | i | -13.6% | 5.2%
CCCCNc1nc(-c2ccccc2)c(C(=O)OCC)cc1C#N | 18.4µM* | ? | ? | ? | -20.1%
COc1cc(C2=NOC(C(=O)NCc3cccs3)C2)cc(OC)c1OC (stereo not drawn) | 2.59µM* | 10.3µM* | 2.06µM* | 6.51µM* | 1.4%
O=[N+]([O-])c1ccc(N2CCN(C(=S)NC3CCCCC3)CC2)cc1 | i | -0.4% | ? | 12.9% | ?
Cc1nc2ccc(NC(=O)COc3ccccc3F)cc2s1 | ? | 5.2% | i | -12.8% | ?
CCOC(=O)c1sc(NNC(=O)c2ccc(C)cc2)nc1C | i | 25.9µM* | i | -10.7% | -29.4%
Nc1cc(N2CCCC2)c(Cl)cc1[N+](=O)[O-] | 8.2µM* | 13.7% | ? | -0.6% | 4.7%
CCOC(=O)C1CCCN(C2=NC(=O)/C(=C/c3ccc(OC)c(OC)c3)S2)C1 (stereo not drawn) | i | -1.6% | i | 4.5% | -8.2%
CC(C)CC1NC(=S)N(Cc2ccccc2)C1=O (stereo not drawn) | 20.6µM* | ? | ? | ? | -4.3%
Cc1ccc(S(=O)(=O)Nc2cccc3cccnc23)c([N+](=O)[O-])c1 | ? | ? | ? | 18.4µM* | ?
O=C(Nc1ccccc1)c1nc[nH]c1C(=O)NCCCCNC(=O)c1[nH]cnc1C(=O)Nc1ccccc1 | ? | -3.1% | i | 6.0% | ?
SMILES | KB-V1 MDR tox | MCF10A rereplic | KB-3-1 tox | SW480 rereplic | ELG1 DNA repair
CCCCC(C(=O)NC1CCCC1)N(Cc1ccco1)C(=O)Cn1nnc(-c2ccc(F)cc2)n1 (stereo not drawn) | i | ? | ? | 2.1% | 16.4µM*
Cc1nc2ccccc2cc1OCc1ccccc1 | ? | 10.7% | ? | 1.2% | 28.8%
Cn1c(N)c(C(=O)COC(=O)c2ccccc2C(=O)c2ccc(Cl)c([N+](=O)[O-])c2)c(=O)n(C)c1=O | i | 11.6µM* | ? | ? | ?
CCOc1cc(C(=O)Nc2nnc(S(=O)(=O)N3CCOCC3)s2)cc(OCC)c1OCC | i | 4.5% | i | -3.9% | 2.5%
COc1ccc(NN=Nc2nc3c([nH]2)c(=O)n(C)c(=O)n3C)cc1 | i | 7.8% | i | -0.1% | ?
CC(=O)OC1[C@H](Oc2c(O)c(C)c3c4c2[C@@H](C)CC[C@@H]4[C@@H](C)C[C@@H]3C=C(C)C)OC[C@@H](O)[C@@H]1O (stereo partly drawn) | i | ? | i | -8.7% | 18.4%
COc1ccc(OC)c2[nH]c(C(=O)N/N=C/c3ccccc3O)cc12 | i | ? | ? | ? | ?
COc1cc(NC(=O)c2ccccc2F)ccc1NC(=O)c1cc2ccccc2o1 | i | 2.31µM* | i | ? | -3.6%
CC(C)=C[C@H]1C[C@H](C)[C@H]2CC[C@H](C)c3c(O[C@@H]4OC[C@@H](O)[C@H](O)C4O)c(O)c(C)c1c32 (stereo partly drawn) | i | 20.6µM* | i | -92.2%[9.22 µM] | 17.0%
COc1ccc(NC(=O)CN2CCN(S(=O)(=O)c3ccc(Br)cc3)CC2)c(OC)c1 | i | 18.2% | i | -1.0% | 17.5%
O=C(Nc1ccc(N2CCOCC2)c([N+](=O)[O-])c1)c1ccco1 | i | 9.0% | i | -16.0% | ?
CCCc1cc(=O)[nH]c(SCC(=O)N2N=C(c3ccc(Cl)cc3)CC2c2ccco2)n1 (stereo not drawn) | 20.6µM* | ? | ? | -8.1% | 14.6%
O=[N+]([O-])c1cccc(N/N=C/c2cc([N+](=O)[O-])ccc2O)c1 | i | ? | i | -8.2% | ?
Cc1ccc(NS(=O)(=O)c2cc3c4c(c2)CC(=O)N4CCC3)cc1C | i | 11.8% | i | -4.9% | -7.1%
COc1ccc(Cn2nnnc2CN2CCc3ccccc32)cc1 | i | 9.4% | i | 23.1µM* | 10.5%
COc1ccc(C(C)C)cc1S(=O)(=O)NCC1CCCO1 (stereo not drawn) | i | 4.4% | i | -19.9% | -0.5%
CCn1cc(C(=O)Nc2ccc(C(C)C)cc2)c2cc(OC)c(OC)cc2c1=O | ? | / | i | / | /
O=C1CSC(=O)N1CC(O)COc1ccc(Cl)cc1 (stereo not drawn) | i | 21.0% | i | -4.5% | ?
COC(=O)COc1ccc(S(=O)(=O)Nc2ccc(C(N)=O)cc2)cc1 | i | 16.1% | i | -4.5% | 12.7%
CCCOCC(O)COc1ccccc1C(=O)N1CCOCC1 (stereo not drawn) | i | 10.9% | i | 1.9% | 7.3%
CC1CC(Nc2ccccc2)c2ccccc2N1C(=O)c1cccnc1 (stereo not drawn) | i | ? | i | 9.5% | 16.4µM*
CCOC(=O)Cn1c(-c2cccnc2Cl)nc2cc(Cl)c(Cl)cc21 | 20.6µM* | 6.4% | i | -9.5% | 0.3%
CCOC(=O)C1(Cc2ccccc2)CCN(Cc2ccc(C)s2)CC1 | ? | ? | i | 0.2% | ?
O=C(Nc1ccc(Cl)cc1)c1cc(S(=O)(=O)N2CCOCC2)cs1 | 9.2µM* | 28.1% | ? | -1.1% | 14.6µM*
